Test results: the supplement of paper PMC13380429
A number with no mark means an inactive call.

What follows are compounds tested on Vero E6 infected with SARS-CoV-2 (assay: inhibition of SARS-CoV-2 cytopathic effect; higher = more antiviral protection, active = above 15). Settings: 10000 nM; 48 h.

SMILES | inhibition of SARS-CoV-2 cytopathic effect
CCC(=O)O[C@@H]1CC(=O)O[C@H](C)C/C=C/C=C/[C@H](OC(C)=O)[C@H](C)C[C@H](CC=O)[C@H](O[C@@H]2O[C@H](C)[C@@H](O[C@H]3C[C@@](C)(OC(C)=O)[C@@H](OC(=O)CC)[C@H](C)O3)[C@H](N(C)C)[C@H]2O)[C@H]1OC [miocamycin] | -2.09%
Cc1ccsc1C(=CCCN1CCC[C@@H](C(=O)O)C1)c1sccc1C [tiagabine] | 0.65%
Clc1ccccc1C(c1ccccc1)(c1ccccc1)n1cccn1 | 0.33%
CCCCN1CCC(CNC(=O)c2c3n(c4ccccc24)CCCO3)CC1 [piboserod] | 1.25%
Cn1cc(C2=C(c3cn(CCCSC(=N)N)c4ccccc34)C(=O)NC2=O)c2ccccc21 [bisindolylmaleimide-IX] | -1.54%
CCCN(CCc1cccs1)[C@H]1CCc2c(O)cccc2C1 [rotigotine] | -6.53%
CC(=O)N[C@@H](Cc1c[nH]c2ccccc12)C(=O)OCc1cc(C(F)(F)F)cc(C(F)(F)F)c1 | 4%
CCOc1ccccc1C(N)=O [ethenzamide] | 4.34%
OCCN1CCN(CCCN2c3ccccc3C=Cc3ccccc32)CC1 [opipramol] | -3.08%
C[C@H](Oc1cc(-c2cnn(C3CCNCC3)c2)cnc1N)c1c(Cl)ccc(F)c1Cl [crizotinib-(S)] | 54.7% (active)
CCC(=O)O[C@]1(C(=O)CO)CC[C@H]2[C@@H]3CCC4=CC(=O)CC[C@]4(C)[C@H]3CC[C@@]21C | 2.45%
Cc1cccc(-c2n[nH]cc2-c2ccc3ncccc3n2)n1 [repsox] | -4.62%
O=C(Cc1ccc(-c2ccc(OCCN3CCOCC3)cc2)cn1)NCc1ccccc1 | -1.44%
Nc1ncnc2nc(-c3ccc(N4CCOCC4)nc3)cc(-c3cccc(Br)c3)c12 | -1.01%
Cc1nc(C)c(C)nc1C [chuanxiongzine] | 1.87%
O=C(CCCN1CC=C(n2c(=O)[nH]c3ccccc32)CC1)c1ccc(F)cc1 [droperidol] | -2%
CC1(C)CC[C@]2(NC(=O)C(C)(F)F)CC[C@]3(C)[C@H](C(=O)C=C4[C@@]5(C)C=C(C#N)C(=O)C(C)(C)[C@@H]5CC[C@]43C)[C@@H]2C1 [Omaveloxolone (RTA-408)] | -13.7%
N[C@H](C(=O)O)c1ccc(O)cc1 [oxfenicine] | 2.3%
CCS(=O)(=O)N1CCC[C@@H]2CN3CCc4cc(OC)ccc4[C@@H]3C[C@@H]21 | -0.18%
O=C(Nc1cc(C(F)(F)F)cc(C(F)(F)F)c1)Nc1c(Br)cc(Br)cc1-c1nnn[nH]1 | -3.2%

SMILES | inhibition of SARS-CoV-2 cytopathic effect
CC(NC(=O)c1ccccc1/N=C/c1c(O)ccc2ccccc12)c1ccccc1 (centres undefined) [sirtinol] | 0.96%
Cc1ccc(Cl)c(Nc2ccccc2C(=O)O)c1Cl [meclofenamic-acid] | -1.58%
COc1cc(-c2cc(-c3cccc(O)c3)cnc2N)cc(OC)c1OC | 2.09%
Brc1c(Br)c(Br)c2[nH]nnc2c1Br [4,5,6,7-tetrabromobenzotriazole] | 3.61%
C=C(C)CN1CC[C@]23c4c5ccc(O)c4O[C@H]2c2[nH]c4ccccc4c2C[C@@]3(O)C1C5 | 1.05%
O=C(Nc1ccccc1F)N[C@H]1N=C(c2ccccc2)c2ccccc2NC1=O | -0.49%
O=C(O)[C@@H]1C[C@@H](C2CCCCC2)CN1C(=O)CP(=O)(O)CCCCc1ccccc1 [fosinoprilat] | 6.8%
Nc1nc2ccc(OC(F)(F)F)cc2s1 [riluzole] | 1.88%
C[C@H](N)C(=O)N[C@@]1(C(=O)O)C[C@@H](Sc2nnc[nH]2)[C@H]2[C@H](C(=O)O)[C@H]21 | 0.56%
O=C/C=C/c1ccccc1 [cinnamaldehyde] | 5.38%
NS(=O)(=O)c1cc2c(cc1Cl)N=C(CSCc1ccccc1)NS2(=O)=O [benzthiazide] | -0.2%
CN1CCN(C2=Cc3ccccc3Oc3ccc(Cl)cc32)CC1 | -1.46%
CCCCC(CC)CCC(CC(C)C)OS(=O)(=O)O (centres undefined) [sodium-tetradecyl-sulfate] | 3.12%
O=C(O)Cc1cccc2c(=O)cc(-c3ccccc3)oc12 [mitoflaxone] | 0.08%
Cc1c(N)cccc1Cn1ccc(OCCc2cccs2)cc1=O | -2.07%
COc1cc(OCc2cccc(-c3ccccc3)c2C)cc(OC)c1CN1CCCC[C@H]1C(=O)O [PD1-PDL-inhibitor-1] | 0.4%
Cc1ccsc1/C=C/C1=NCCCN1C [morantel] | -0.33%
CC[C@@H]1C(=O)N(C)c2cnc(Nc3ccc(C(=O)N[C@H]4CC[C@H](N5CCN(CC6CC6)CC5)CC4)cc3OC)nc2N1C(C)C [volasertib] | -14.9%
COC(=O)[C@@H](N)CCCNC(=N)N[N+](=O)[O-] | -0.4%
